Values joined by “and” are separate entries in the source; they are usually repeats but may differ in a detail not shown here. Identical values can stand only once. Out of some 5,500 compounds screened, about 2,000 (36%) were called active. Roughly 18% stayed inconclusive and do not appear here. Rule as the data show it: active = normalized growth mostly below about 0.91 (no sharp cut-off); inconclusive = no clear call, values can overlap the other calls; inactive = mostly above about 0.92. The list shows a part of the results.
Test: chemical genetic growth profiling, strain panel (AID 1159580);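 also: tested at 20 µM; growth read once vehicle control cultures reached saturation at 30 °C; 1 = growth at the plate median or of vehicle wells; lower values mean less growth of the strain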
Conditions: S. cerevisiae deletion strains, growth OD

Measured: normalized growth

CC(=O)Nc1c(I)cc(I)c(C(=O)O)c1I
inactive: locus YAL013W, strain DEP1, stronger effect = lower value 0.992 | locus YAL021C, strain ccr4, stronger effect = lower value 0.986 | locus YAL026C, strain drs2, stronger effect = lower value 0.995 | locus YAL030W, strain snc1, stronger effect = lower value 0.978 | locus YBL061C, strain skt5, stronger effect = lower value 0.974 | locus YBR009C, strain hhf1, stronger effect = lower value 0.992 | locus YBR021W, strain FUR4, stronger effect = lower value 1.02 | locus YBR023C, strain chs3, stronger effect = lower value 0.979 | locus YBR171W, strain sec66, stronger effect = lower value 0.967 | locus YBR229C, strain ROT2, stronger effect = lower value 0.983 | locus YBR231C, strain swc5, stronger effect = lower value 0.971 | locus YBR279W, strain paf1, stronger effect = lower value 0.985 | locus YCL011C, strain gbp2, stronger effect = lower value 0.994 | locus YCL016C, strain dcc1, stronger effect = lower value 0.994 | locus YCL029C, strain bik1, stronger effect = lower value 0.994 | locus YCL069W, strain vba3, stronger effect = lower value 0.98 | locus YCR088W, strain abp1, stronger effect = lower value 0.978 | locus YDL005C, strain med2, stronger effect = lower value 0.967 | locus YDL035C, strain GPR1, stronger effect = lower value 1.01 | locus YDL040C, strain nat1, stronger effect = lower value 0.976 | locus YDL074C, strain BRE1, stronger effect = lower value 1.02 | locus YDL101C, strain DUN1, stronger effect = lower value 0.99 | locus YDL134C, strain PPH21, stronger effect = lower value 0.983 | locus YDL185W, strain tfp1, stronger effect = lower value 0.987 | locus YDL192W, strain arf1, stronger effect = lower value 0.999 | locus YDR001C, strain nth1, stronger effect = lower value 0.991 | locus YDR069C, strain doa4, stronger effect = lower value 0.959 | locus YDR101C, strain arx1, stronger effect = lower value 0.995 | locus YDR137W, strain rgp1, stronger effect = lower value 0.967 | locus YDR150W, strain NUM1, stronger effect = lower value 0.996 | locus YDR159W, strain sac3, stronger effect = lower value 0.967 | locus YDR162C, strain NBP2, stronger effect = lower value 1.02 | locus YDR195W, strain ref2 0.91 | locus YDR297W, strain sur2, stronger effect = lower value 0.994 | locus YDR318W, strain mcm21, stronger effect = lower value 0.995 | locus YDR334W, strain swr1, stronger effect = lower value 0.976 | locus YDR335W, strain msn5, stronger effect = lower value 0.988 | locus YDR388W, stronger effect = lower value 0.988 | locus YDR392W, strain spt3, stronger effect = lower value 1.03 | locus YDR502C, strain sam2, stronger effect = lower value 0.996 | locus YEL003W, strain gim4, stronger effect = lower value 0.978 | locus YEL037C, strain rad23, stronger effect = lower value 0.975 | locus YEL061C, strain CIN8 (second series), stronger effect = lower value 0.966 | locus YEL061C, strain CIN8, stronger effect = lower value 0.999 | locus YER015W, strain faa2, stronger effect = lower value 0.99 | locus YER016W, strain bim1, stronger effect = lower value 0.979 | locus YER110C, stronger effect = lower value 0.989 | locus YER111C, strain swi4, stronger effect = lower value 0.981 | locus YER155C, strain BEM2 (second series), stronger effect = lower value 0.977 | locus YER155C, strain BEM2, stronger effect = lower value 0.986 | locus YER167W, strain BCK2, stronger effect = lower value 0.992 | locus YFR010W, strain ubp6, stronger effect = lower value 0.965 | locus YGL078C, strain dbp3, stronger effect = lower value 0.995 | locus YGL086W, strain mad1, stronger effect = lower value 0.981 | locus YGL167C, strain pmr1, stronger effect = lower value 0.971 | locus YGL173C, strain kem1, stronger effect = lower value 0.99 | locus YGL227W, strain vid30, stronger effect = lower value 0.971 | locus YGL240W, strain doc1, stronger effect = lower value 0.974 | locus YGL248W, strain PDE1, stronger effect = lower value 0.986 | locus YGL253W, strain hxk2, stronger effect = lower value 0.979 | locus YGR078C, strain PAC10, stronger effect = lower value 1.05 | locus YGR135W, strain pre9, stronger effect = lower value 0.994 | locus YGR229C, strain SMI1, stronger effect = lower value 1.06 | locus YGR252W, strain gcn5, stronger effect = lower value 0.986 | locus YHR013C, strain ard1, stronger effect = lower value 0.987 | locus YHR027C, strain rpn1, stronger effect = lower value 0.982 | locus YHR030C, strain SLT2, stronger effect = lower value 0.991 and 1.01 | locus YHR079C, strain IRE1 (second series), stronger effect = lower value 0.998 | locus YHR079C, strain IRE1, stronger effect = lower value 1 | locus YHR094C, strain hxt1, stronger effect = lower value 0.989 | locus YHR129C, strain ARP1, stronger effect = lower value 0.991 | locus YHR142W, strain chs7, stronger effect = lower value 0.987 | locus YHR200W, strain rpn10, stronger effect = lower value 0.991 | locus YIL066C, strain RNR3, stronger effect = lower value 1 | locus YIL073C, strain SPO22, stronger effect = lower value 1.01 | locus YIL125W, strain kgd1, stronger effect = lower value 0.992 | locus YIR030C, strain dcg1, stronger effect = lower value 0.992 | locus YJL092W, strain hpr5, stronger effect = lower value 0.973 | locus YJL095W, strain BCK1 (second series), stronger effect = lower value 0.978 | locus YJL095W, strain BCK1, stronger effect = lower value 1.01 | locus YJL115W, strain asf1, stronger effect = lower value 0.963 | locus YJL129C, strain trk1, stronger effect = lower value 0.946 | locus YJL134W, strain LCB3, stronger effect = lower value 0.994 | locus YJL154C, strain vps35, stronger effect = lower value 0.964 | locus YJL164C, strain tpk1, stronger effect = lower value 0.995 | locus YJL166W, strain qcr8, stronger effect = lower value 0.971 | locus YJL168C, strain set2, stronger effect = lower value 0.99 | locus YJL187C, strain SWE1 (second series), stronger effect = lower value 0.995 | locus YJL187C, strain SWE1, stronger effect = lower value 0.983 | locus YJR043C, strain POL32, stronger effect = lower value 1.03 | locus YJR066W, strain TOR1, stronger effect = lower value 0.963
